# In PubChem BioAssay (NCATS):
# Values without a mark were called inactive. Inconclusive results are not listed. Entries that show only a call come without a potency. Active and inactive are the calls of the source. Calls follow the shape of the dose curve; as a rule, active = well fitted curve in the direction sought with a large enough effect; inconclusive = small, poorly fitted or top-dose-only effect, or another doubt; inactive = no such curve, though single readings can be large; an effect the other way counts as inactive or inconclusive.
# Legend:
# [1] = tested on: Zika virus NS2B-NS3 protease (linked construct); assay: Primary screen NINDS Rhodamine qHTS for Zika virus inhibitors (AID 1347160); settings: outcome: dose series up to 57.1 µM unless noted; also: nearly all actives have a fitted effect of over 55% in size
# How it was run: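 Purified NS2B-NS3 protease with the NS2B hydrophilic domain joined by a flexible linker (25 nM) in 10 mM Tris-HCl pH 8.0, 0.01% Tween 20, preincubated 15 min at RT with compound; Rhodamine110 peptide substrate 1.5 µM; fluorescence change over 15 min; 4-parameter Hill fit.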
# [2] = qHTS to identify inhibitors of the type 1 interferon - major histocompatibility complex class I in skeletal muscle: primary screen against the NCATS Pharmaceutical Collection (AID 1347407);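 also: luminescence of HiBiT knocked into endogenous HLA-B as interferon-induced MHC class I level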
# How it was run: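 Cells were seeded with 4 ng/ml IFN-beta, incubated 1 h, then dosed with compounds over eight 1:5 steps up to 46 uM final. After 24 h at 37 C, HiBiT lytic reagent was added and luminescence read after 10 min lysis in the dark.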
# [3] = target: Protein phosphatase 1D (Homo sapiens) (UniProt O15297); assay: RapidFire Mass Spectrometry qHTS Assay for Modulators of WT P53-Induced Phosphatase 1 (WIP1) (AID 1347424);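 also: amount of dephosphorylated VEPPL-S-QETFS peptide product formed by WIP1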; also: potency is read from the fitted curve at half-maximal effect
# How it was run: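 10 nM WIP1 preincubated with compounds 1 hr at room temperature in pH 7.5 Tris buffer with 30 mM MgCl2, 1 mM TCEP; 2 uM VEPPL-pS-QETFS phosphopeptide for 5 min, formic acid quench; dephosphorylated product quantified by RapidFire MS against labelled standard.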
# [4] = target: Protein phosphatase 1D (Homo sapiens) (UniProt O15297); assay: Rhodamine-PBP qHTS Assay for Modulators of WT P53-Induced Phosphatase 1 (WIP1) (AID 1347425)
# How it was run: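 WIP1 (5 nM final) was preincubated with compound for 1 hour at room temperature. It then dephosphorylated 10 uM VEPPL-pS-QETFS peptide in Tris-HCl pH 7.5 with 30 mM MgCl2. Released Pi was detected by 10 uM Rh-PBP fluorescence (ex 525/em 598 nm) read at 1-min intervals for 11 min, as delta f1 - f0.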
# [5] = Primary qHTS for inhibitors of La Crosse Virus (LACV) - induced cell death in SH-SY5Y cells (AID 1508616);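 also: top concentration of the series differs between compounds; higher means more rescue of cells from virus-induced death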
# How it was run: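 SH-SY5Y cells (6000/well) plated 24 h, then given compounds by pin transfer and LACV at 0.01 MOI for 6 days at 37C. Viability measured by ATPLite luminescence, normalized to infected DMSO and uninfected DMSO.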
# [6] = target: Calcium and integrin-binding protein 1 (Homo sapiens) (UniProt Q99828); assay: Primary qHTS for Identification of Calcium Integrin Binding Protein 1 (CIB1) Competitor (AID 1508620); also: potency is read from the fitted curve at half-maximal effect
# How it was run: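 Fluorescence polarization competition: GST-tagged CIB1 (1 uM final) preincubated with compound 15 min at room temperature, then FITC-labelled alphaIIb peptide (100 nM final) added. After 15 min at room temperature, polarization read at Ex 480/Em 540.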
# [7] = tested on: Zika virus NS2B-NS3 protease (unlinked complex); assay: Primary screen GU Rhodamine qHTS for Zika virus inhibitors: Unlinked NS2B-NS3 protease assay (AID 1347159); also: nearly all actives have a fitted effect of over 60% in size
# How it was run: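 Noncovalent NS2B hydrophilic domain/NS3 protease complex (25 nM final) in 10 mM Tris-HCl pH 8.0, 0.01% Tween 20, preincubated 15 min with compounds (up to 114 microM), then 1.5 microM Rhodamine110 substrate. Fluorescence change over 15 min fitted to 4-parameter Hill.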
# [8] = qHTS to identify inhibitors of the type 1 interferon - major histocompatibility complex class I in skeletal muscle: primary screen against the NCATS LOPAC collection (AID 1347405);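 also: lytic HiBiT luminescence reporting HLA-B protein level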; also: potency is read from the fitted curve at half-maximal effect
# How it was run: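 CRISPR-engineered immortalized human myoblasts (C25cl48) with HiBiT fused to endogenous HLA-B*08:01, stimulated with 4 ng/ml IFN-beta. LOPAC compounds tested as a 7-point 1:4.3 titration (top 46 uM final), 24 h at 37 C; lytic HiBiT luminescence read.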
# [9] = qHTS for inhibitors of adenylyl cyclases using a fission yeast platform: a pilot screen against the NCATS LOPAC library (AID 1347410)
# How it was run: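 Growth medium went into the plates first, then compounds were pinned (final up to 57 µM), then CHP2027 yeast were added. Plates were incubated overnight (18 h) at 30C in the dark, and GFP was measured by laser scanning cytometry.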
# [10] = Validation qHTS assay for inhibitors of Activation Induced Cytidine Deaminase (AID): UDG Counterscreen signal (AID 1347427)
# How it was run: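 Counterscreen read of UDG activity (2 U/mL, 4/3x) in the FRET deamination format with AID (1 uM, 4/3x), DJC20/DJC23 substrates (250 nM, 4x), 4 h at room temperature. NaOH stop, fluorescence at 560 ex/665 em.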
# [11] = target: Single-stranded DNA cytosine deaminase (Homo sapiens) (UniProt Q9GZX7); assay: Validation qHTS assay for inhibitors of Activation Induced Cytidine Deaminase (AID): AID signal (AID 1347429)
# How it was run: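 FRET deamination assay: 1 uM AID (4/3x stock) with UDG, compound up to 114 uM, then 250 nM DJC20/DJC23 substrate (4x stock) for 4 hr at room temperature. NaOH added, 30 min; fluorescence read 540/590 nm.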
# [12] = tested on: Zika virus NS2B-NS3 protease (linked); assay: 384 well plate NINDS AMC confirmatory qHTS for Zika virus inhibitors (AID 1347163); also: nearly all actives have a fitted effect of over 50% in size; also: potency is read from the fitted curve at half-maximal effect
# How it was run: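 Linked NS2B-NS3 protease (final 5 nM, 30 nM or 60 nM) was preincubated with compounds (final up to 1 mM) for ~15 minutes. Ac-VKTGKR-AMC substrate (final 30 microM) then reacted for 25 minutes at room temperature in the dark. Fluorescence (ex 355/em 460 nm) was normalized to no-enzyme and no-inhibitor controls.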
# [13] = target: Lysine-specific demethylase 5B (Homo sapiens) (UniProt Q9UGL1); assay: Optimization screen for KDM5B Histone Demethylases FDH coupled qHTS against the LOPAC library (AID 1347166)
# How it was run: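 KDM5BDeltaAP (200nM final) preincubated 10 min with compound, then 12.5uM H3K4Me3, 25uM a-ketoglutarate, ascorbate, Fe(II), NAD+ and FDH added; 50mM HEPES pH 7.5, 0.01% Tween-20. NADH fluorescence (340/450 nm) change over 30 min, room temperature.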
# [14] = Vero cells viability qHTS for Zika virus inhibitors (AID 1347167)
# How it was run: (§1)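 Cells seeded at 2.5 x 10^5 cells/mL in DMEM with 4% FBS and attached overnight at 37 degrees C, then exposed to compound for 24 to 48 hours. Viability read as ATP content by CellTiter Glo luminescence.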
# [15] = Tertiary RLuc qRT-PCR qHTS assay for Zika virus inhibitors (AID 1347169); also: nearly all actives have a fitted effect of over 55% in size; also: potency is read from the fitted curve at half-maximal effect
# How it was run: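 Orthogonal cell-based infection assay using recombinant ZIKV-RLuc (Cambodian) in Vero cells; compound added prior to virus at MOI 1-2. Incubation lasts 48-72 hrs at 37 degrees C before live-cell Renilla substrate is added and luminescence measured.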
# [16] = Confirmatory screen NINDS Rhodamine qHTS for Zika virus inhibitors (AID 1347161); also: potency is read from the fitted curve at half-maximal effect; nearly all actives have a fitted effect of over 60% in size
# How it was run: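 Aprotinin served as in-plate control. Conditions: 25 nM linked NS2B-NS3, pH 8.0 Tris buffer, titrated compounds, 15 min preincubation and 15 min reaction with 1.5 microM Rhod110 substrate at room temperature.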
# [17] = tested on: Zika virus NS2B-NS3 protease (linked construct); assay: 384 well plate NINDS Rhodamine confirmatory qHTS for Zika virus inhibitors (AID 1347164); settings: rhodamine-110 peptide substrate fluorescence; also: potency is read from the fitted curve at half-maximal effect; nearly all actives have a fitted effect of over 65% in size
# How it was run: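 Compounds are incubated about 15 minutes with linked protease (5, 30 or 60 nM final). Rhodamine 110-tagged Ac-LKRR substrate (10 microM final) is added and fluorescence measured after 25 minutes.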
# [18] = HepG2 cells viability qHTS for Zika virus inhibitors (AID 1347168)
# How it was run: as §1
# [19] = target: Calcium and integrin-binding protein 1 (Homo sapiens) (UniProt Q99828); assay: Confirmatory qHTS for Identification of Calcium Integrin Binding Protein 1 (CIB1) Competitor (AID 1508617); also: nearly all actives have a fitted effect of over 65% in size
# How it was run: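 FP competition: CIB1-GST (1 uM final) in 5 mM HEPES pH 7.4, 125 mM NaCl, 5 mM CaCl2, 0.01% Tween20 preincubated 15 min RT with compounds (up to 114 uM), then FITC-alphaIIb peptide (100 nM), 15 min RT; Ex 480/Em 540.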
# Chain of Protein phosphatase 1D (Homo sapiens) (O15297 whole entry, looked up): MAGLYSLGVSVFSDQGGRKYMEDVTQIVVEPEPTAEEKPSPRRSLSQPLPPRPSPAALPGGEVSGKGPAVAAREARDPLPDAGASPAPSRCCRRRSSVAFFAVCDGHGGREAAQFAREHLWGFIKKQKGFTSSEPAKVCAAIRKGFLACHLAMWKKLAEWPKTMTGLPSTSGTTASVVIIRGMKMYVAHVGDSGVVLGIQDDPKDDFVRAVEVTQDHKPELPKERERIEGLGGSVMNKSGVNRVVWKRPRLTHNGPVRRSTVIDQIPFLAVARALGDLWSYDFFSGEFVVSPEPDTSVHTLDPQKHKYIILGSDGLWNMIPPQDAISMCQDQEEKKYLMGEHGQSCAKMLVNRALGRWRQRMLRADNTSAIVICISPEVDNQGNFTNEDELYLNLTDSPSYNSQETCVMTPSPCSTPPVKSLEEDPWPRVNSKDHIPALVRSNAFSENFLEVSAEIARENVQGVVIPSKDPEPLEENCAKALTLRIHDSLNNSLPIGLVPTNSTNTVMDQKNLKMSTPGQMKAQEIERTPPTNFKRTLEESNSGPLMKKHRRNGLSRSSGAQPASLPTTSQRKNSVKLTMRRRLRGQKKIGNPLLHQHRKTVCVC
# Chain of Single-stranded DNA cytosine deaminase (Homo sapiens) (Q9GZX7 whole entry, looked up): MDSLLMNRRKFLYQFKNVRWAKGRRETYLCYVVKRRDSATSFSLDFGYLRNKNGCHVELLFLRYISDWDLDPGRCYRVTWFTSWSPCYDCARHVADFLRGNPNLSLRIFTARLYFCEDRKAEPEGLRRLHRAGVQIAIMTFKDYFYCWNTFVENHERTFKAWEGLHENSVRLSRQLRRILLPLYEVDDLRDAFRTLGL
# Chain of Calcium and integrin-binding protein 1 (Homo sapiens) (Q99828 whole entry, looked up): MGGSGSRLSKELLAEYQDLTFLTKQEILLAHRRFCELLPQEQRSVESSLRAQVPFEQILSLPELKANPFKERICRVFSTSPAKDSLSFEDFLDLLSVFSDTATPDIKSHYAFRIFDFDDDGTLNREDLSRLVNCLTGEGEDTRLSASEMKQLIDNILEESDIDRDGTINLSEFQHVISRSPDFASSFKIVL
# Chain of Lysine-specific demethylase 5B (Homo sapiens) (Q9UGL1 whole entry, looked up): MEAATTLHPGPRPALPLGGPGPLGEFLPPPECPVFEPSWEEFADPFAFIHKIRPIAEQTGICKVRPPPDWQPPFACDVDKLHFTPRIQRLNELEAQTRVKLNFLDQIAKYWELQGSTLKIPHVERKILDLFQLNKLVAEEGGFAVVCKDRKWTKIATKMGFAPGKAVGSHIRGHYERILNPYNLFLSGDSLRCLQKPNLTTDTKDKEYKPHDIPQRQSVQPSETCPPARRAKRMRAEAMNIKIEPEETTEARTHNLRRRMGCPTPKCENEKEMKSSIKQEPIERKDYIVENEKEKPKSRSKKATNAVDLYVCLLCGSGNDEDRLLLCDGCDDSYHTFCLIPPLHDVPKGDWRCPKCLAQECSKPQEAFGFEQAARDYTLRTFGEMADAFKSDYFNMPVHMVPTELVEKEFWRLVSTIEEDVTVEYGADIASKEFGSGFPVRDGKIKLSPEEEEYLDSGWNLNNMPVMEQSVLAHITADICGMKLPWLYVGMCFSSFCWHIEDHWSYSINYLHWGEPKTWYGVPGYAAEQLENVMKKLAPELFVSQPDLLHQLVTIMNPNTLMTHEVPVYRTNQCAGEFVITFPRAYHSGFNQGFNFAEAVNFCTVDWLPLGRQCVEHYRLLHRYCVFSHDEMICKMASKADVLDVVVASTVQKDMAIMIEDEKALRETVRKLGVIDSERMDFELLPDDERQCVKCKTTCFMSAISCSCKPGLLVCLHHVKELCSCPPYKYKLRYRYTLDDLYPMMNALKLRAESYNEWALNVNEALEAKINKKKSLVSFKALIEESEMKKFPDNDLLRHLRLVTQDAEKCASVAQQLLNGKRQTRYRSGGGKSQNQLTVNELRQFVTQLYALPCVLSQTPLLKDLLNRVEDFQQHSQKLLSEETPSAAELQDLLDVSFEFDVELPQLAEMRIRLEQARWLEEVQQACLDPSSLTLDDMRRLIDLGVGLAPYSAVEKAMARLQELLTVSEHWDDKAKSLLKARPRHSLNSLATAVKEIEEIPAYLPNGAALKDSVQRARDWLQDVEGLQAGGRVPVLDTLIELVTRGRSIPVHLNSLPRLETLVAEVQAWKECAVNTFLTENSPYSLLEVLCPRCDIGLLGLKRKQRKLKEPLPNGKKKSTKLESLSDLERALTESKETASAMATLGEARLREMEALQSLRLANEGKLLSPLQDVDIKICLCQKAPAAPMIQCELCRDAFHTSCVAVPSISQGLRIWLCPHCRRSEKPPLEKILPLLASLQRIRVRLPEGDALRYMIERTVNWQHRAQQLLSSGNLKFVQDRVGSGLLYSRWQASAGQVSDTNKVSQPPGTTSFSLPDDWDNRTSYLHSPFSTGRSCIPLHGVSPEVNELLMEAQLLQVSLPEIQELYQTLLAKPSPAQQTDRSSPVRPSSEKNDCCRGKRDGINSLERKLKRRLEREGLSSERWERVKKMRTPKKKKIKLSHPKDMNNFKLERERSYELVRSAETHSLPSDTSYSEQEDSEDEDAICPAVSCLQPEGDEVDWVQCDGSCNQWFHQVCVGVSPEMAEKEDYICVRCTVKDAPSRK
smiles,measurement,setting,value
CCNC(=O)NCCCOc1cccc(CN2CCCCC2)c1,outcome,[1],inactive
same,Potency,[2],inactive
same,Potency,[3],inactive
same,outcome,[4],inactive
same,outcome,[5],inactive
same,Potency,[6],inactive
CCN(CC)CCOc1ccc(/C(=C(\Cl)c2ccccc2)c2ccccc2)cc1,Potency,[7],inactive
same,outcome,[1],inactive
same,outcome,[4],inactive
same,outcome,[5],inactive
same,Potency,[6],inactive
CC(C)N(CCC(=O)c1ccc2ccccc2c1)Cc1ccccc1,outcome,[1],inactive
same,Potency,[8],12.6 µM (active)
same,outcome,[9],inactive
same,outcome,[10],inactive
same,outcome,[11],inactive
same,Potency,[6],28.2 µM (active)
CN(C)[C@@H]1C(=O)C(C(N)=O)=C(O)[C@@]2(O)C(=O)C3=C(O)c4c(O)cccc4C[C@H]3C[C@@H]12,Potency,[12],126 µM (active)
same,Potency,[2],inactive
same,outcome,[4],inactive
same,outcome,[5],inactive
same,Potency,[6],inactive
CC(=O)OCC(=O)Nc1cc(C#N)cc(NC(=O)COC(C)=O)c1Cl,Potency,[7],inactive
same,outcome,[1],inactive
same,Potency,[3],inactive
same,outcome,[4],inactive
same,outcome,[5],inactive
same,Potency,[6],inactive
CCN(CC)CCNC(=O)c1ccc(NS(C)(=O)=O)cc1,outcome,[13],inactive
same,Potency,[8],inactive
same,outcome,[9],inactive
same,outcome,[10],inactive
same,outcome,[11],inactive
same,outcome,[5],inactive
CC(=O)Oc1ccc(C2(c3ccc(OC(C)=O)cc3)Oc3ccccc3NC2=O)cc1,Potency,[7],inactive
same,outcome,[1],inactive
same,Potency,[3],inactive
same,outcome,[5],inactive
same,Potency,[6],inactive
COC(=O)C1=CO[C@@H](O)[C@@H]2C(CO)=CC[C@H]12,outcome,[1],inactive
same,outcome,[13],inactive
same,Potency,[8],inactive
same,outcome,[9],inactive
same,outcome,[10],inactive
same,outcome,[11],inactive
same,outcome,[5],inactive
COc1c(C)c2c(c(O)c1C/C=C(\C)CCC(=O)OCCN1CCOCC1)C(=O)OC2,outcome,[14],inactive
same,Potency,[15],0.739 µM (active)
same,Potency,[2],inactive
same,Potency,[3],inactive
same,outcome,[4],inactive
same,Potency,[6],inactive
CN(C)c1cc2c(Nc3ccc4c(cnn4Cc4ccccc4)c3)ncnc2cn1,outcome,[1],inactive
same,outcome,[13],inactive
same,Potency,[8],inactive
same,outcome,[9],inactive
same,outcome,[10],inactive
same,outcome,[11],inactive
same,outcome,[5],inactive
O=C(Nc1ccc(S(=O)(=O)N2CCOCC2)cc1)c1cc(Cl)ccc1NS(=O)(=O)c1ccc(Cl)s1,Potency,[16],1.75 µM (active)
same,Potency,[12],inactive
same,Potency,[17],10 µM (active)
same,outcome,[14],inactive
same,outcome,[18],inactive
same,Potency,[2],inactive
same,Potency,[3],11.2 µM (active)
same,outcome,[5],inactive
same,Potency,[19],inactive
CN(CC1(C)CCCO1)S(=O)(=O)c1ccc(Cl)c(S(N)(=O)=O)c1 (centres undefined),outcome,[1],inactive
same,Potency,[2],inactive
same,Potency,[3],inactive
same,outcome,[4],inactive
same,outcome,[5],inactive
same,Potency,[6],inactive
Cc1nc(C2CCCCC2)c(-c2ccc(S(N)(=O)=O)c(F)c2)o1,outcome,[14],inactive
same,outcome,[18],inactive
same,Potency,[3],inactive
same,outcome,[4],inactive
same,outcome,[5],inactive
same,Potency,[6],inactive
COc1cc(NS(=O)(=O)c2ccc(N)cc2)nc(C)n1,outcome,[1],inactive
same,Potency,[2],inactive
same,outcome,[4],inactive
same,outcome,[5],inactive
same,Potency,[6],inactive
CCC(=O)O[C@H]1[C@H](O[C@@H]2[C@@H](C)[C@H](O[C@H]3C[C@@](C)(OC)[C@@H](O)[C@H](C)O3)[C@@H](C)C(=O)O[C@H](CC)[C@@](C)(O)[C@H](O)[C@@H](C)C(=O)[C@H](C)C[C@@]2(C)O)O[C@H](C)C[C@@H]1N(C)C,Potency,[16],2.78 µM (active)
same,Potency,[12],355 µM (active)
same,Potency,[17],63.1 µM (active)
same,outcome,[14],inactive
same,outcome,[18],inactive
same,Potency,[15],inactive
same,Potency,[2],inactive
same,outcome,[4],inactive
same,Potency,[6],inactive
